# In PubChem BioAssay (NCI):
# Values joined by “and” are separate entries in the source; they are usually repeats but may differ in a detail not shown here. Identical values can stand only once. This is part of a sample that, as a whole, favours compounds with a hit. Of some 83,000 tested, about 20% had one in any assay.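 Activity criterion: percent growth below 10, measured after cells in 96-well plates were exposed to a single compound concentration for 48 hours.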 Active and inactive are the calls of the source.
# Legend:
# Assay in all cases: NCI-60 one-dose screen, 48 h (100 = growth as untreated, 0 = no growth, -100 = all killed)
# Conditions in all cases: 10 µM unless noted
# T-47D breast = system: T-47D breast
# BT-549 breast = system: BT-549 breast
# MDA-MB-435 melanoma = system: MDA-MB-435 melanoma
# SW-620 colon = system: SW-620 colon
# MCF7 breast = system: MCF7 breast
# HCT-116 colon = system: HCT-116 colon
# HCC-2998 colon = system: HCC-2998 colon
# KM12 colon = system: KM12 colon
Structure (SMILES),growth (T-47D breast),growth (BT-549 breast),growth (MDA-MB-435 melanoma),growth (SW-620 colon),growth (MCF7 breast),growth (HCT-116 colon),growth (HCC-2998 colon),growth (KM12 colon)
COC(=O)c1nc(-c2ccccc2)oc1S(=O)(=O)N(C)CCO,44.5% (inactive),72.5% (inactive),60.9% (inactive),40.4% (inactive),47.8% (inactive),46.7% (inactive),99.4% (inactive),89.4% (inactive)
CCN1C(=O)/C(=c2\sc3n(c2=O)C2C(NN=3)N(CC)C(=O)N2CC)c2ccccc21 (centres undefined),39.5% (inactive),17.8% (inactive),-32.6% (active),29.7% (inactive),26% (inactive),9.36% (active),30% (inactive),13.7% (inactive)
c1ccc(Cc2cccc[n+]2C(c2ccccc2)c2ccccc2)cc1,3.66% (active),29.8% (inactive),40% (inactive),81.2% (inactive),34.6% (inactive),49.2% (inactive),40.7% (inactive),42.4% (inactive)
CCCCC1=C(Br)C(=O)c2nc(C)ccc2C1=O,65.7% (inactive),90% (inactive),102% (inactive),60.2% (inactive),82.1% (inactive),42.7% (inactive),108% (inactive),98.7% (inactive)
CCOC(=O)c1nc2c3ccccc3cnn2c1C(=O)c1ccc(OC)cc1,85.9% (inactive),98.2% (inactive),107% (inactive),99.2% (inactive),80.8% (inactive),92% (inactive),99.2% (inactive),102% (inactive)
C=C1C(=O)O[C@H]2[C@H]1CC/C(COC(=O)NCc1ccc(Cn3c(=O)sn(CCCI)c3=O)cc1)=C\CC[C@@]1(C)O[C@@H]21,8.47% (active),40.8% (inactive),17.5% (inactive),-42.9% (active),4.45% (active),-52% (active),104% (inactive),100% (inactive)
COc1ccc(-c2cc(-c3cccc(Cl)c3)c(C#N)c(=O)[nH]2)c(OC)c1,97.8% (inactive),85.9% (inactive),87.1% (inactive),96.3% (inactive),88.7% (inactive),96.9% (inactive),106% (inactive),102% (inactive)
CCC(=O)Oc1cc(Cl)c(Cl)cc1Cl,101% (inactive),102% (inactive),107% (inactive),107% (inactive),93% (inactive),94.3% (inactive),94.8% (inactive),107% (inactive)
NS(=O)(=O)OCC1OC(n2cnc3cncnc32)C(O)C1O (centres undefined),7.17% [0.1 µM] (active) and 10.8% [0.1 µM] (inactive),36% [0.1 µM] (inactive) and 32.4% [0.1 µM] (inactive),1.21% [0.1 µM] (active) and 13.3% [0.1 µM] (inactive),5.5% [0.1 µM] (active) and 6.37% [0.1 µM] (active),5.2% [0.1 µM] (active) and 3.48% [0.1 µM] (active),2.55% [0.1 µM] (active) and 6.83% [0.1 µM] (active),30.7% [0.1 µM] (inactive) and 22.9% [0.1 µM] (inactive),14% [0.1 µM] (inactive) and 10.4% [0.1 µM] (inactive)
O=C1CCc2c(sc3[nH]c(=S)n(Cc4ccc(Cl)cc4)c(=O)c23)C1,-3.14% (active),-10.1% (active),11.3% (inactive),16.5% (inactive),6.24% (active),5.99% (active),4.16% (active),-45.8% (active)
C=C1C(=O)O[C@H]2[C@H]1CC/C(CNS(=O)(=O)c1ccc3ccccc3c1)=C\CC[C@@]1(C)O[C@@H]21,-67.4% (active),-9.57% (active),0.587% (active),-29.8% (active),-56.9% (active),-87.2% (active),-57.7% (active),64.8% (inactive)
COC(=O)N/N=C/c1c[n+]([O-])c2ccccc2[n+]1[O-],20.4% (inactive),108% (inactive),96.4% (inactive),103% (inactive),93.6% (inactive),104% (inactive),104% (inactive),103% (inactive)
CCCCSc1ccc2nc(-c3ccc(OCCCN=C(N)N)cc3)cn2c1,90.7% (inactive),54.2% (inactive),47.6% (inactive),83.5% (inactive),47% (inactive),42.2% (inactive),59.2% (inactive),34.3% (inactive)
